Experimental data taken from PubChem BioAssay (NCATS).
Records with an inconclusive call do not appear. The source made the active and inactive calls. Unless noted, calls come from the whole dose curve; as a rule, active = well fitted curve in the direction sought with a large enough effect; inconclusive = small, poorly fitted or top-dose-only effect, or another doubt; inactive = no such curve, though single readings can be large; an effect the other way counts as inactive or inconclusive.

What was measured:
[1] = molecular target: Endonuclease 4 (Escherichia coli (strain K12)) (UniProt P0A6C1); assay: Counterscreen for APE1 Inhibitors: qHTS Validation Assay for Inhibitors of Endonuclease IV (AID 1708)
How it was run: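 Enzymatic AP-site incision assay using a double-stranded THF substrate labelled with TAMRA and BHQ-2; released fluorescence signals activity. Enzyme 2 nM, substrate 50 nM, 15 min compound preincubation.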

[2] = qHTS for differential inhibitors of proliferation of Plasmodium falciparum line D10 (AID 1877);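 note: parasites grown with compound for 72 h before DNA staining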; note: potency is the fitted concentration of half-maximal effect
[3] = qHTS for differential inhibitors of proliferation of Plasmodium falciparum line W2 (AID 1883); settings: Potency: Plasmodium falciparum W2 proliferation inhibition;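 note: parasites grown with compound for 72 h before lysis and staining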; note: potency is the fitted concentration of half-maximal effect
[4] = molecular target: Ferritin light chain (Equus caballus) (UniProt P02791); assay: qHTS Validation Assay for Identification of Novel General Anesthetics (AID 2323); note: series mostly up to about 77 µM
Sequence of Ferritin light chain (Equus caballus) (P02791 2-175 limits assumed): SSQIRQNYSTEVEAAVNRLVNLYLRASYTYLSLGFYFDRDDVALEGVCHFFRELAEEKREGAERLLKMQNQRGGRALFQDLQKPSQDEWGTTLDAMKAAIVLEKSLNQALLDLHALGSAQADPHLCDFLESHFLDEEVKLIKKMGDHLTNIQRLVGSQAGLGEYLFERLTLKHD
How it was run: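 Competitive displacement of the profluorescent anesthetic 1-AMA (50% saturated, PBS) from 10 uM apoferritin, 10 min, room temperature. Activity is normalized 380/535 nm fluorescence; concentration-response fitted with a four-parameter Hill equation.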

[5] = Quantitative high throughput screen for delayed death inhibitors of the malarial parasite plastid, 96 hour incubation (AID 488745); note: nearly all actives have a fitted effect of over 70% in size; note: potency is the fitted concentration of half-maximal effect
How it was run: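 P. falciparum carrying an integrated firefly luciferase reporter, grown in erythrocytes (2% hematocrit, 0.1% parasitemia final) in RPMI 1640/0.5% Albumax, was exposed to compound for 96 h (two generations) at 37 C, 5% CO2. Luminescence decrease indicated growth inhibition.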

[6] = Quantitative high throughput screen for delayed death inhibitors of the malarial parasite plastid, 48 hour incubation (AID 488752); note: nearly all actives have a fitted effect of over 65% in size; note: potency is the fitted concentration of half-maximal effect
How it was run: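 Erythrocytes infected with P. falciparum carrying an integrated firefly luciferase reporter (2% hematocrit, 0.1% parasitemia final) were exposed to compounds in RPMI 1640/0.5% Albumax for 48 h at 37 C, 5% CO2. Growth inhibition was scored as reduced luminescence.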

[7] = qHTS for differential inhibitors of proliferation of Plasmodium falciparum line 3D7 (AID 1876); note: potency is the fitted concentration of half-maximal effect
[8] = qHTS for differential inhibitors of proliferation of Plasmodium falciparum line HB3 (AID 1886); settings: Potency: Plasmodium falciparum HB3 proliferation inhibition;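 note: parasites grown with compound for 72 h before SYBR Green readout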; note: potency is the fitted concentration of half-maximal effect
[9] = molecular target: Voltage-gated inwardly rectifying potassium channel KCNH2 (Homo sapiens) (UniProt Q12809); assay: qHTS Assay for Small Molecule Inhibitors of the Human hERG Channel Activity (AID 588834);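 note: lower thallium flux fluorescence means stronger hERG block; nearly all actives have a fitted effect of over 50% in size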; note: potency is the fitted concentration of half-maximal effect
Sequence of Voltage-gated inwardly rectifying potassium channel KCNH2 (Homo sapiens) (Q12809 whole entry, looked up): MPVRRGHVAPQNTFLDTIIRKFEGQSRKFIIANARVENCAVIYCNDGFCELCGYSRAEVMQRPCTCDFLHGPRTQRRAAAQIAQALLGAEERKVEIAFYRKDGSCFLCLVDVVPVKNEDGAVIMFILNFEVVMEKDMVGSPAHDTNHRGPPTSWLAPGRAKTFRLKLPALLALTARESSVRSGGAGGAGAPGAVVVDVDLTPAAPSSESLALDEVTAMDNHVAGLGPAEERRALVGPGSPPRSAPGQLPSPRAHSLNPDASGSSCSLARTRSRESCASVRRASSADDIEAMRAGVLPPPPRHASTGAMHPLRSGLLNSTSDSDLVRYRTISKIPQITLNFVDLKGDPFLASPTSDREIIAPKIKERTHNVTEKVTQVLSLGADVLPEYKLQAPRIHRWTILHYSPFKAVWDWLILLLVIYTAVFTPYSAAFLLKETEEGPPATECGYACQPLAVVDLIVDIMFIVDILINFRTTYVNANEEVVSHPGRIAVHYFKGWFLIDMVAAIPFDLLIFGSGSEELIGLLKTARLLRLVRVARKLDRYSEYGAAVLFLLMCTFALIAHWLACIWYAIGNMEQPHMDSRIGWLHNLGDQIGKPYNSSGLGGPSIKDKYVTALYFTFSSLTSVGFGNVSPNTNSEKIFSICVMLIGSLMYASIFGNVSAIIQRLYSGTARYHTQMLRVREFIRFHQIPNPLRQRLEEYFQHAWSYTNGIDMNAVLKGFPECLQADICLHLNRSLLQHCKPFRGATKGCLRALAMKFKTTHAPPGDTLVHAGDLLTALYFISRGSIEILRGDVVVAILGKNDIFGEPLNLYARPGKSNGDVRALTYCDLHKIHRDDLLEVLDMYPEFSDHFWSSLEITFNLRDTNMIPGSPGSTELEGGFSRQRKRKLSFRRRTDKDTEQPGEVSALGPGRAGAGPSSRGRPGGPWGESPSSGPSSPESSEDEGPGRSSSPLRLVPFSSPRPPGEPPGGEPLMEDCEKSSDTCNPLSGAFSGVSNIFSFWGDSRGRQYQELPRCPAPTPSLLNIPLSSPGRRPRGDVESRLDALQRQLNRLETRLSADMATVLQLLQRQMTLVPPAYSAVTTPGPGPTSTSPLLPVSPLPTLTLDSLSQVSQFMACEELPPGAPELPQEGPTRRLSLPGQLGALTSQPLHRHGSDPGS
How it was run: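 Kinetic FDSS fluorescence; U2OS + hERG BacMam (~100 virus particles/cell); FluxOR Tl+ flux; ~10 min cpd; AC50 (Hill).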

[10] = Cytotoxicity counterscreen for inhibitors of SARS-CoV-2 cell entry (AID 1645845; calls by dose curve; note: nearly all actives have a fitted effect of over 50% in size); settings: outcome: dose series up to 57.1 µM unless noted
How it was run: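 48 h compound treatment (after 1 h preincubation), HEK293-ACE2 cells, 37 C/5% CO2; ATP luminescence endpoint; normalized to cell wells and media blanks.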

Measured: Potency

CC1Cc2cc3c(cc2C(c2ccc(N)cc2)=NN1)OCO3 (stereo unspecified)
inactive: [1] | [2] | [4] | [5] | [6]
active: [3] 2.24 µM

CCCN1CCCC(c2cccc(O)c2)C1 (stereo unspecified)
inactive: [1] | [7] | [2] | [8] | [4] | [5] | [6] | [9]
active: [3] 8.91 µM

NC(Cn1ccc(=O)[nH]c1=O)C(=O)O (stereo unspecified)
inactive: [1] | [7] | [2] | [3] | [8] | [4] | [5] | [6] | [9]

COc1cc(C[C@@H](C)N)c(OC)cc1I
active: [3] 3.98 µM
inactive: [1] | [7] | [2] | [8] | [4] | [5] | [6] | [9]

CCN1C[C@]2(C)CC[C@H](O)[C@@]34[C@@H]5C[C@@H]6[C@@H](OC)C[C@@](O)(C5[C@H]6O)[C@@H](C[C@@H]23)[C@@H]14
inactive: [1] | [7] | [2] | [8] | [4] | [5] | [9]

C[C@H]1OC[C@@H](C[N+](C)(C)C)O1
inactive: [1] | [7] | [2] | [3] | [8] | [4] | [5] | [6] | [9]

N#CC(=Cc1ccc(O)c(O)c1)C(N)=S
inactive: [1] | [2] | [5] | [6] | [9]

Oc1ccc2c3c1O[C@H]1[C@@H](O)CC[C@@]4(O)C(C2)N(CC2CCC2)CCC314 (stereo partly specified)
inactive: [1] | [7] | [2] | [8] | [4]
active: [9] 5.01 µM

CCCN1CCC[C@@H](c2cccc(C#N)c2)C1
active: [3] 11.2 µM
inactive: [1] | [7] | [2] | [8] | [4] | [5] | [6] | [9]

CCCN1CCC[C@@H]2Cc3n[nH]cc3C[C@H]21
inactive: [1] | [7] | [2] | [8] | [4] | [5] | [6]

CCN(CC)C(=O)N[C@@H]1C[C@@H]2c3cccc4[nH]cc(c34)C[C@H]2N(C)C1
active: [7] 0.398 µM | [3] 0.891 µM | [8] 0.891 µM | [5] 1.17 µM
inactive: [4]

CCCC[N+]1(C)C2CC(OC(=O)C(CO)c3ccccc3)CC1C1OC12 (stereo unspecified)
inactive: [1] | [2] | [8] | [4] | [5] | [6] | [9]

C[C@]12CC[C@H]3[C@@H](CCC4C[C@H](O)CC[C@@]43C)[C@@H]1CC[C@@H]2O (stereo partly specified)
inactive: [1] | [7] | [2] | [3] | [8] | [5] | [6] | [9]

CC[C@@H](CO)NC(=O)[C@H]1C=C2c3cccc4c3c(cn4C)C[C@H]2N(C)C1
inactive: [1] | [4] | [9]

CN1CCC23CCCC[C@H]2C1Cc1ccc(O)cc13 (stereo partly specified)
inactive: [7] | [2] | [8] | [4] | [5] | [6]
active: [3] 1.58 µM

CCCCN1C2CCC1CC(OC(c1ccc(F)cc1)c1ccc(F)cc1)C2 (stereo unspecified)
active: [7] 0.891 µM | [2] 2.24 µM | [3] 0.631 µM | [8] 1 µM | [5] 1.85 µM | [6] 7.38 µM | [9] 0.0891 µM
inactive: [1]

CCCCN=C(N)NC(=N)N
inactive: [10] inactive [setting not given]

CCCCCCCCCCCCCCCC(=O)OC[C@@H](O)[C@H]1OC[C@H](O)[C@H]1O
inactive: [10]
